Among the data in PubChem BioAssay AID1852 (Sanford-Burnham Center for Chemical Genomics, 2009) are inhibition values, retold here.

Among all 2,500 compounds or so, about 1,100 (44%) were called active. So high a share suggests a set chosen from earlier hits. The list shows a part of the results. Unmarked numbers belong to inactive results.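 Rule for the calls: active = inhibition above 50% at 4 µM in the single-point screen; inactive = inhibition of 50% or less.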

The nature of this test: TNF-a-driven NF-kB reporter inhibitors, primary screen, selectivity assay for NOD1/NOD2 signaling inhibitor project, cell-based, HEK293T NF-kB-Luc, luminescence (AID 1852). As to conditions: TNF-a induced, 14 h, at 4 µM, hits give high values.
As for `COc1cc(/C=C2/C(=O)NN(c3cccc(Cl)c3)C2=O)cc(OC)c1O`, the inhibition – broadly, the change of the read-out against control, counted positive when it falls – is 99.4% (active). Consider `Cc1ccc(-c2cc(C(=O)N/N=C/c3ccc([N+](=O)[O-])o3)c3ccccc3n2)o1`, for which the inhibition is 6.6%. As to `CCOC(=O)C1CCCN(C(=O)c2ccc3c(=O)n(CCOC)c(=S)[nH]c3c2)C1` (configuration not stated), the inhibition is 21.6%. For the compound `Cc1cc2nc(-c3ccc(SCc4ccccn4)nc3)[nH]c2cc1C`, the inhibition was 78.5% (active). To `COc1ccc(C(=O)O/N=C(\N)c2ccc(Br)cc2)cc1` belongs -10.5%. As to `COc1ccccc1NS(=O)(=O)c1cccc(NC(=O)c2ccc3ccccc3n2)c1`, the inhibition is 15.4%. To `Cc1ccc(CSC(Nc2ccc(F)cc2)=C(C#N)C#N)cc1` belongs 74.6% (active); to `CCc1nnc(NC(=O)c2nc(S(=O)(=O)Cc3ccc(C)cc3)ncc2Cl)s1`, 71.9% (active).

Regarding `C/C(CC(=O)Nc1cccnc1)=N\NC(=O)c1ccc([N+](=O)[O-])c(Cl)c1`, the inhibition was 15.3%. The figure for `Clc1ccccc1Cc1noc(CN2CCN(c3cnccn3)CC2)n1` is 7.7%. Consider `O=C(c1cc2nc(-c3ccc(F)cc3)cc(C(F)(F)F)n2n1)N1CCCCC1c1cccnc1` (configuration not stated), for which the inhibition was 34.3%. Regarding `O=c1c(Cl)c(Cl)cnn1Cc1nnc(-c2ccc(Cl)cc2)o1`, the inhibition is 51.5% (active). In the case of `Fc1ccc(NC(=S)NNc2ncc(C(F)(F)F)cc2Cl)c(F)c1`, the inhibition was 49.4%. On to `COc1ccc(NC(=S)N2CCN(C/C=C/c3ccccc3)CC2)c(OC)c1`, for which the inhibition was 57.8% (active).

In the case of `Cc1cc(-c2n[nH]c(=S)n2/N=C/C(Cl)=C/c2ccccc2)n[nH]1`, the inhibition was -31.5%. The figure for `Cc1ccc(NC(=O)c2nc(S(=O)(=O)Cc3ccccc3C)ncc2Cl)cc1C` is 5.2%; for `Cc1ccc(S(=O)(=O)N2C(=O)/C(=C3\SC(=S)NC3=O)c3ccccc32)cc1` it is 82.3% (active). Turning to `Cc1ccc(NS(=O)(=O)c2ccc3c(c2)C(=O)c2ccccc2C3=O)c(C)c1`, the inhibition was 2.1%. The figure for `C(=N\Nc1nc(-c2ccccn2)nc2ccccc12)/c1ccccc1` is 78.9% (active); for `COc1ccc2cc3c(N)nn(C(=O)Cc4ccccc4OC)c3nc2c1` it is 91% (active); for `CCOc1ccc(S(=O)(=O)Nc2cnc3ccccc3c2)cc1` it is 81.5% (active).

On to `COc1ccc2cc3c(N)nn(C(=O)c4ccc(Cl)c([N+](=O)[O-])c4)c3nc2c1`, for which the inhibition is 43.3%. `Cc1ccc(N=Cc2cc(Cc3ccccc3Cl)cc([N+](=O)[O-])c2O)c(O)c1`: the inhibition is 70.8% (active). Turning to `CCNC(=O)/C(C#N)=C/c1c(N2CCN(c3cccc(Cl)c3)CC2)nc2c(C)cccn2c1=O`, the inhibition was -19.8%. The figure for `O=c1c2c(nc3c(-c4cccc(Br)c4)c[nH]n13)CCCC2` is 83% (active); for `Cc1cc(C)c(C(=O)/C=C/c2ccc(C(C)C)cc2)c(=O)[nH]1` it is 72.7% (active). The figure for `O=C1/C(=C\c2cccc([N+](=O)[O-])c2O)SC(=S)N1Cc1ccccc1` is 14.2%.
